High-throughput results deposited in PubChem by several laboratories.
Autofluor counter – counter-screen for toxin protease inhibitors: compound fluorescence. fluorescence intensity (no concentration beside the values). 360,000 tested, 3.1% active. compound autofluorescence counterscreen, microsphere flow cytometry; active compounds read high; in the data active = fluorescence intensity above about 16000; inconclusive = no clear call, values can overlap the other calls
Anthrax LF prot – Bacillus anthracis LF protease inhibitors, primary screen, biochemical, multiplex microsphere, MLPCN library; Lethal factor (Bacillus anthracis), P15917; multiplex microsphere protease cleavage assay; inhibition, % at 10 µM; 360,000 tested, 0.12% active; AID 588501, 2011; note: plate controls were buffer without enzyme for full effect and enzyme alone for no effect
MazF activator – activators of E. coli MazEF toxin-antitoxin RNase, primary screen, biochemical, fluorescence, uHTS; Endoribonuclease toxin MazF (Escherichia coli (strain K12)), P0AE70; FAM/BHQ RNA-DNA oligo cleavage fluorescence, 5 h; activation, % at 20 µM; 350,000 tested, 0.32% active; in the data active = activation above about 50%
BoNT A protease – BoNT/A light chain protease inhibitors, primary screen, biochemical, flow cytometry, MLPCN library | AID 588499, 2011 | 360,000 tested, 0.17% active | multiplex microsphere protease substrate cleavage | Botulinum neurotoxin type A light chain protease (Clostridium botulinum A str. ATCC 3502) | inhibition, % at 10 µM; note: plate controls were buffer without enzyme for full effect and enzyme alone for no effect
BoNT-F LC inh – BoNT/F light chain protease inhibitors, primary screen, biochemical, flow cytometry, MLPCN library; Botulinum neurotoxin type F light chain protease (Clostridium botulinum); Multiplex microsphere protease cleavage assay; inhibition, % at 10 µM; 360,000 tested, 0.22% active; AID 588497, 2011; in the data active = inhibition above about 35%, passing the limit was not always enough; inconclusive = no clear call, values can overlap the other calls; note: plate controls were buffer without enzyme for full effect and enzyme alone for no effect
* hit, by the source's call; ? = inconclusive; nt = no result given. This is a sample that favours compounds with a hit; in the whole collection about 3.6% have one here. Cut-off read from the data, not from the text of the source, unless noted: active = inhibition above about 30%; inconclusive = no clear call, values can overlap the other calls; inactive = below that.

SMILES	Autofluor counter	Anthrax LF prot	MazF activator	BoNT A protease	BoNT-F LC inh
CCC1Nc2ncnc(N3CCc4ccccc4C3)c2N(Cc2ccc(Br)cc2)C1=O (centres undefined)	6146	2.9	nt	-0.3	-8.5
CC(C)(C)OC(=O)N1CCCC1C(=O)N1CCc2ccccc21 (centres undefined)	16582*	-24.6	-11.7	?	14.4
Cc1cc(C)nc(N2CCCC(C(=O)NCc3cccc(C(F)(F)F)c3)C2)n1 (centres undefined)	8636	0.1	-2.7	-1.2	-15.4
CNc1c(NS(=O)(=O)c2ccc(C3CCCCC3)cc2)c(=O)oc2ccccc12	3508	10.4	-2.8	1.7	4.0
NC(=O)c1cccc(Nc2nc(C(N)C3CCCCC3)cs2)n1 (centres undefined)	3788	-7.4	nt	-0.2	-6.1
NC(=O)CCn1ccc2ccccc21	4434	-2.4	4.2	0.5	-0.7
CCN(CC)c1ccc(C=Nc2ccc(C)cc2C)c(O)c1	4378	22.8	-3.4	36.8*	6.6
CCN(C(=O)CSc1nccc(=O)[nH]1)C1CCCCC1	2944	-8.2	3.5	-0.1	-4.6
O=C(O)c1ccc2c(c1)C(=O)N(Cc1ccc3c(c1)OCO3)C2=O	23047*	-1.9	5.0	0.2	0.2
COc1ccccc1NC(=O)C1CCCN(c2nc(C)cc(C)n2)C1 (centres undefined)	9034	-2.5	2.2	-0.9	-0.4
O=S(=O)(NCC(c1ccco1)N1CCCCC1)c1ccccc1C(F)(F)F (centres undefined)	5124	1.9	-9.8	2.4	?
Nc1cc2c(cc1C(=O)c1ccccc1)OCCO2	3575	-1.2	2.4	0.6	4.2
COC(=O)CC1COc2ccccc2N1C(=O)c1ccc(Br)cc1 (centres undefined)	4286	3.6	2.0	0.4	4.0
CCC(=O)N(CCc1ccccc1)Cc1cc2cc3c(cc2[nH]c1=O)OCO3	21744*	-1.8	-5.0	-2.8	-4.1
Fc1cccc(C2NC(=S)NC3=C2N2CCC3CC2)c1 (centres undefined)	17015*	-3.9	1.2	-2.3	-3.2
Cc1ccc2nc(CSc3nc(C)cc(C)c3C#N)[nH]c2c1	21126*	1.2	7.3	8.3	7.4
CCSc1nnc(NC(=O)c2cccnc2)s1	19138*	-4.7	-15.0	9.8	13.1
COC(=O)c1ccc(COc2cccc(OC)c2)o1	22471*	-8.8	7.5	1.3	-2.6
Cc1ccc(NC(=O)COc2ccc(Br)cc2CO)cc1	22055*	-0.7	0.4	-5.3	-7.9
CCOC(=O)c1cc2c(=O)n3ccccc3nc2n(C(C)C)c1=NC(=O)c1c(-c2ccccc2Cl)noc1C	4242	25.9	-29.1	38.6*	9.4
Cc1cc(C(=O)NCCCN2CCCC2=O)no1	26454*	-3.7	3.2	?	-12.5
CCn1cc(/C=C(/C#N)S(=O)(=O)c2ccccc2)cn1	23211*	-2.1	-4.0	-1.4	-3.3
CC(=O)c1cccc(NC(=O)Cc2cccs2)c1	23709*	-2.1	11.0	-0.5	-0.4
Cc1cccc(C)c1-n1c(C)cc(/C=N/NC(=O)c2ccncc2)c1C	22105*	-2.5	-2.8	1.9	1.6
CCCCNc1nc(-c2ccccc2)nc(-n2ccnc2)n1	4451	-0.8	7.5	0.9	-1.1
SMILES	Autofluor counter	Anthrax LF prot	MazF activator	BoNT A protease	BoNT-F LC inh
Cc1cc(Nc2ccccc2C(=O)O)n2ncnc2n1	3890	-1.2	-1.6	-0.4	-5.3
CC(=O)c1nnn(-c2c(F)cccc2F)c1C	3649	12.3	4.0	?	?
O=C(Nc1cccc(S(=O)(=O)N2CCOCC2)c1)c1cc2c(s1)CCC2	?	-9.5	3.4	?	-15.9
O=C(O)C1CC(=O)N(c2ccc(OCc3ccccc3)cc2)C1 (centres undefined)	21268*	1.4	3.4	2.8	3.8
COc1cc2c(c(OC)c1OC)-c1ccc(SC)c(=O)cc1C(NC=O)CC2 (centres undefined)	3872	4.0	5.4	-0.6	-3.4
CN1CCN(c2cc(C(F)(F)F)nc(-c3ccccn3)n2)CC1	4719	-8.6	12.5	-1.0	-6.0
CC1CCN(CCCn2c(=S)[nH]c3ccc(N4CCOCC4)cc3c2=O)CC1	22801*	-1.1	4.7	-1.9	-3.3
Cc1cc(=O)[nH]c(SCc2cccc(Br)c2)n1	2170	-0.7	-5.9	0.9	3.1
Cc1[nH]n(-c2ccc([N+](=O)[O-])cc2)c(=O)c1C=NCCN1CCN(C(=O)c2ccc(Br)cc2)CC1	?	-1.3	10.5	1.9	15.7
C/C(CC(=O)Nc1ccc2c(c1)OCO2)=N\NC(=O)c1ccc(N)cc1	5110	-3.6	10.6	0.3	1.6
CCC(C)c1c(O)nc(SCC(=O)N2CCOCC2)[nH]c1=O (centres undefined)	17264*	-5.6	-7.2	-3.8	-6.6
O=S(=O)(c1cccc(-c2nc3ccccc3s2)c1)N1CCCC1	23878*	-2.6	-5.9	-1.8	-5.2
CCN(CCCn1c(SCC#N)nc2ccccc2c1=O)c1ccccc1	19328*	-16.4	-3.9	2.4	0.5
Nn1c(SC/C=C/c2ccccc2)nnc1-c1cccnc1	21822*	-3.2	5.5	2.7	3.8
O=C(NC1CCCCC1)C(c1ccncc1)N(C(=O)c1csnn1)c1ccccc1 (centres undefined)	3137	0.6	18.5	-1.2	-5.9
C=C(C)C1CC=C(C)/C(=N/NC(=O)COc2ccccc2Cl)C1 (centres undefined)	2943	-2.0	3.0	-1.6	-4.5
CN(C)CCCNc1ncnc2c1cnn2Cc1ccccc1Cl	2769	6.0	3.6	-0.5	9.8
CSc1ccc(C(=S)N2CCN(Cc3ccccc3)CC2)cc1	19865*	-16.8	2.3	6.6	13.2
COc1ccc(N/N=C(/C)c2cnnc(-c3ccccc3)n2)cc1	9333	-3.7	35.3	0.0	3.5
O=C(Nc1cnccn1)Nc1cccc(Cl)c1Cl	2581	1.2	-68.0	0.7	-0.3
O=C1C(Cc2ccc(F)cc2)SC(=Nc2ccccc2)N1c1ccccc1 (centres undefined)	2532	-1.4	-2.6	-1.5	-17.6
CCOC(=O)C(=CNc1cccc(N)n1)C(=O)OCC	20625*	-10.3	5.7	-0.7	-1.5
CCCOc1ccc(/C=c2\sc3nc(-c4ccco4)nn3c2=O)cc1OCC	6206	-0.3	218.1*	0.6	4.5
Cc1nc(NC(=O)COc2ccccc2)sc1C(=O)Nc1cccc(Cl)c1	24209*	-4.4	22.4	?	-8.1
Cc1ccc(-n2ncc3c(N4CCC(C(N)=O)CC4)ncnc32)c(C)c1	23419*	2.0	-7.7	0.3	0.2
COc1ccc(C2c3c4c(n(C)c3CCN2C)CCN(C)C4c2ccc(OC)cc2)cc1 (centres undefined)	16735*	-2.4	3.4	-0.6	-0.6
